Measured values: the antibiotic and cytotoxicity screens of Wong et al. (2023)
The whole screen tested about 39,000 compounds, of which about 3,300 (8.5%) were called active. What follows is part of a selection rich in actives, with near analogues and random picks from the rest.

system: HepG2; assay: cytotoxicity call (relative viability < 0.9); details: 10 µM

SMILES	cytotoxicity call
CC(C)NC(=O)Nc1ccc2c(c1)C(=O)N([C@H](C)CO)C[C@H](C)[C@H](CN(C)Cc1ccc(C(F)(F)F)cc1)OCCCC[C@@H](C)O2	inactive
COCCOC(=O)N1C(=O)[C@@]2(c3cc(C#CC4(O)CCCCCC4)ccc31)[C@H](C(=O)N1CCCCCCC1)[C@H]1C(=O)O[C@H](c3ccccc3)[C@H](c3ccccc3)N1[C@@H]2c1ccc(OCCO)cc1	active
C[C@H](CO)N1C[C@H](C)[C@H](CN(C)Cc2cccc(C(F)(F)F)c2)Oc2ncc(-c3ccc(F)cc3)cc2C1=O	inactive
C[C@H]1CN([C@@H](C)CO)C(=O)c2cc(NS(=O)(=O)c3cccs3)ccc2O[C@@H]1CN(C)Cc1ccc(Oc2ccccc2)cc1	inactive
CC(C)NC(=O)Nc1cccc2c1O[C@H](CN(C)Cc1ccc(C(=O)O)cc1)[C@H](C)CN([C@H](C)CO)C2=O	inactive
C[C@H](CO)N1C[C@H](C)[C@H](CN(C)C(=O)Nc2ccc(C(F)(F)F)cc2)OCCCC[C@H](C)Oc2ccc(NC(=O)c3ccncc3)cc2C1=O	inactive
C[C@@H]1CN([C@H](C)CO)C(=O)c2cc(NC(=O)Cc3ccccc3)ccc2O[C@@H](C)CCCCO[C@@H]1CN(C)CC1CCCCC1	inactive
C[C@H](CO)N1C[C@H](C)[C@@H](CN(C)Cc2ccc3c(c2)OCO3)Oc2ccc(NC(=O)Nc3ccc(C(F)(F)F)cc3)cc2CC1=O	active
C[C@H](CO)N1C[C@H](C)[C@H](CN(C)S(C)(=O)=O)Oc2ncc(C#Cc3cccnc3)cc2C1=O	inactive
C[C@@H]1CCCCO[C@H](CN(C)Cc2ccc(C(F)(F)F)cc2)[C@H](C)CN([C@H](C)CO)C(=O)c2cc(NC(=O)Nc3ccccc3)ccc2O1	active
OC[C@@H]1CCCO1	inactive
NC[C@@H]1CC(=O)N(c2ccccc2)C1	active
C[C@H](CO)N1C[C@H](C)[C@@H](CN(C)S(=O)(=O)c2ccc(Cl)cc2)Oc2ccc(NC(=O)CCCN(C)C)cc2CC1=O	inactive
C[C@@H]1CN([C@H](C)CO)C(=O)Cc2cc(NS(=O)(=O)c3ccccc3)ccc2O[C@H]1CN(C)Cc1ccc(-c2ccccc2)cc1	inactive
COC(=O)Cc1c(C)[nH]c2ncnn2c1=O	inactive
C[C@@H]1CCCCO[C@H](CN(C)S(=O)(=O)c2ccc(Cl)cc2)[C@@H](C)CN([C@@H](C)CO)C(=O)c2cc(NS(=O)(=O)c3ccc(Cl)cc3)ccc2O1	inactive
Cc1ccc(S(=O)(=O)Nc2ccc3c(c2)CC(=O)N([C@@H](C)CO)C[C@H](C)[C@@H](CN(C)Cc2ccncc2)O3)cc1	inactive
COc1ccc(S(=O)(=O)N(C)C[C@@H]2Oc3ncc(-c4ccccc4)cc3C(=O)N([C@H](C)CO)C[C@@H]2C)cc1	inactive
CCc1c(C(=O)OC)nnn1-c1nonc1N	inactive
C[C@H](CO)N1C[C@H](C)[C@H](CN(C)C(=O)Nc2ccccc2)Oc2ccc(NS(C)(=O)=O)cc2CC1=O	inactive

SMILES	cytotoxicity call
COc1ccc(CN(C)C[C@H]2OCCCC[C@@H](C)Oc3ccc(NC(=O)Nc4c(C)noc4C)cc3C(=O)N([C@@H](C)CO)C[C@@H]2C)cc1	inactive
C(=N\c1ccccc1)/c1ccccc1	inactive
COc1ccccc1S(=O)(=O)N[C@@H]1C=C[C@@H](CC(=O)N2CCN(C)CC2)O[C@@H]1CO	inactive
C[C@H]1CCCCO[C@H](CN(C)S(=O)(=O)c2cn(C)cn2)[C@@H](C)CN([C@@H](C)CO)C(=O)c2cc(NS(C)(=O)=O)ccc2O1	inactive
CCCC#Cc1cnc2c(c1)C(=O)N([C@H](C)CO)C[C@H](C)[C@H](CN(C)S(=O)(=O)c1cccc(OC)c1)O2	inactive
CC1C(=O)OC2C1CCC1(C)CCC(=O)C(C)C21 (stereo not given)	inactive
C[C@@H]1CN([C@@H](C)CO)C(=O)c2cccc(NC(=O)c3ccncc3)c2O[C@@H]1CN(C)Cc1ccc(-c2ccccc2)cc1	inactive
C[C@H](CO)N1C[C@H](C)[C@@H](CN(C)S(C)(=O)=O)Oc2c(NC(=O)CCCCCC(=O)Nc3ccccc3N)cccc2C1=O	inactive
COc1cc(C=CC(=O)C=C(O)C=Cc2ccc(O)c(OC)c2)ccc1O	active
COc1ccc2c3c(n(c2c1)C)[C@H](CO)N(CC1CCCC1)C[C@]13CCN(CC1)C(=O)Nc1ccccc1	inactive
O=C(NC1CCCCCCC1)c1ccccc1-c1ccccc1	inactive
COc1ccc(CN(C)C[C@@H]2Oc3c(NC(=O)Nc4cccc5ccccc45)cccc3C(=O)N([C@@H](C)CO)C[C@@H]2C)cc1	inactive
COc1ccc(NC(=O)N(C)C[C@@H]2Oc3ccc(NC(=O)CCCCCC(=O)Nc4ccccc4N)cc3C(=O)N([C@H](C)CO)C[C@@H]2C)cc1	active
COc1ccc(S(=O)(=O)Nc2ccc3c(c2)C(=O)N([C@H](C)CO)C[C@@H](C)[C@@H](CN(C)Cc2ccc(Cl)c(Cl)c2)OCCCC[C@H](C)O3)cc1	inactive
Cc1noc(C)c1S(=O)(=O)N(C)C[C@@H]1Oc2c(NS(=O)(=O)c3cn(C)cn3)cccc2C(=O)N([C@H](C)CO)C[C@@H]1C	inactive
O=S(=O)(NCCCN(C/C=C/c1ccc(F)cc1)C/C=C/c1ccc(F)cc1)c1cccc2cnccc12	inactive
C[C@@H]1CN([C@H](C)CO)C(=O)Cc2cc(N(C)C)ccc2O[C@@H]1CN(C)S(=O)(=O)c1cn(C)cn1	inactive
C[C@@H]1CCCCO[C@@H](CN(C)C(=O)c2ccccc2)[C@H](C)CN([C@H](C)CO)C(=O)c2cc(NC(=O)Nc3ccc(C(F)(F)F)cc3)ccc2O1	inactive
C[C@@H]1CN([C@H](C)CO)C(=O)Cc2cc(NC(=O)C3CC3)ccc2O[C@H]1CN(C)C(=O)Nc1ccccc1	inactive
C[C@H]1CCCN(C(=O)CCNS(=O)(=O)c2ccc3c(c2)c(=O)n(C)c(=O)n3C)C1	active

SMILES	cytotoxicity call
Cc1ccc(S(=O)(=O)N(C)C[C@H]2Oc3ccc(NC(=O)NC(C)C)cc3C(=O)N([C@@H](C)CO)C[C@@H]2C)cc1	inactive
Cc1noc(C)c1S(=O)(=O)N(C)C[C@@H]1Oc2ccc(NS(C)(=O)=O)cc2CC(=O)N([C@H](C)CO)C[C@@H]1C	inactive
C[C@H]1CN([C@@H](C)CO)C(=O)c2cccc(NC(=O)C3CCCCC3)c2O[C@@H]1CN(C)Cc1ccc(C(=O)Nc2ccccc2N)cc1	inactive
O=C(O[C@H]1[C@H](O)[C@@H](CO)O[C@H](c2c(O)cc(O)c(C(=O)c3ccc(O)cc3)c2O)[C@H]1OC(=O)c1cc(O)c(O)c(O)c1)c1cc(O)c(O)c(O)c1	active
C[C@@H]1CN([C@H](C)CO)C(=O)c2cc(NC(=O)Cc3ccccc3)ccc2O[C@@H](C)CCCCO[C@H]1CN(C)C(=O)Nc1ccc2c(c1)OCO2	inactive
Nc1ccc2cc3ccc(N)cc3nc2c1.O=S(=O)(O)O	active
COc1cc2nccc(Oc3ccc(NC(=O)c4cn(C(C)C)c(=O)n(-c5ccc(F)cc5)c4=O)cc3F)c2cc1OC	active
COc1ccc(NC(=O)Nc2ccc3c(c2)CC(=O)N([C@@H](C)CO)C[C@H](C)[C@H](CN(C)Cc2ccc(Cl)c(Cl)c2)O3)cc1	active
COc1ccc(S(=O)(=O)N(C)C[C@H]2OCCCC[C@H](C)Oc3ccc(NC(=O)NC4CCCCC4)cc3C(=O)N([C@H](C)CO)C[C@H]2C)cc1	inactive
COc1c(N2CCNC(C)C2)c(F)cc2c(=O)c(C(=O)O)cn(C3CC3)c12 (stereo not given)	active
O=C(C[C@@H]1CC[C@H]2[C@@H](COC[C@@H](O)CN2S(=O)(=O)c2ccccc2)O1)N[C@@H]1CCN(Cc2ccccc2)C1	inactive
O=C(O)[C@H]1C2C(=O)N3CCCO[C@@H]3[C@]23C=C[C@H]1O3 (stereo not given in full)	inactive
O=C(OC1Cc2c(O)cc(O)cc2OC1c1cc(O)c(O)c(O)c1-c1c(C2Oc3cc(O)cc(O)c3CC2OC(=O)c2cc(O)c(O)c(O)c2)cc(O)c(O)c1O)c1cc(O)c(O)c(O)c1 (stereo not given)	inactive
C[C@@H]1CN([C@@H](C)CO)C(=O)c2cccc(NC(=O)c3cnccn3)c2O[C@@H]1CN(C)S(C)(=O)=O	inactive
C[C@H](CO)N1C[C@H](C)[C@H](CN(C)Cc2ccc3c(c2)OCO3)Oc2ccc(NC(=O)Nc3cccc4ccccc34)cc2CC1=O	inactive
COc1ccc2c3c([nH]c2c1)[C@H](CO)N(Cc1ccc(cc1)Cl)C[C@]13CCN(CC1)Cc1nccs1	inactive
COc1ccc(NC(=O)N(C)C[C@H]2OCCCC[C@H](C)Oc3ccc(NS(=O)(=O)c4ccc(F)cc4)cc3C(=O)N([C@H](C)CO)C[C@@H]2C)cc1	inactive
Cc1noc(C)c1NC(=O)Nc1ccc2c(c1)C(=O)N([C@H](C)CO)C[C@H](C)[C@H](CN(C)S(C)(=O)=O)O2	inactive
C=CCC[C@@H](Cc1ccc(F)cc1)C(=O)OC[C@@H](Cc1c[nH]c2ccccc12)NC(=O)[C@@H](CC=C)CC(=O)N(CCO)Cc1ccccc1	active
Cc1noc(C)c1S(=O)(=O)Nc1ccc2c(c1)C(=O)N([C@H](C)CO)C[C@H](C)[C@H](CN(C)S(C)(=O)=O)OCCCC[C@@H](C)O2	inactive
